The target of assay [1] is Cell division control protein 42 homolog (Homo sapiens) (UniProt P60953). The assay can be described thus: activated mutant Cdc42 GTP-binding inhibitors, dose response, biochemical, multiplex bead flow cytometry, Bodipy-FL-GTP (AID 1333;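 active means fitted half-maximal concentration within the tested dose range, moderate curve steepness, a statistically real signal drop, and little compound fluorescence or tag-binding interference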).
Assay [2] shares this target. The assay is described as follows: wildtype Cdc42 GTP-binding inhibitors, dose response, biochemical, multiplex bead flow cytometry, Bodipy-FL-GTP (AID 1334;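 active means fitted half-maximal concentration within the tested range, moderate curve steepness, significant signal drop, and little compound fluorescence or bead-linkage interference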). The following applies: bead-based flow cytometry, Bodipy-FL-GTP binding to GST-Cdc42; at 100 µM (top of the series) unless noted.
The target of assay [3] is GTPase HRas (Homo sapiens) (UniProt P01112). The assay can be described thus: inhibitors of GTP binding to wildtype Ras, dose response, biochemical, multiplex bead flow cytometry (AID 1335). The following applies: bead-based flow cytometry, Bodipy-GTP binding to GST-Ras; at 100 µM (top of the series) unless noted.
In assay [4] the test system is Ras-related protein Rab-7a (dog), GTP binding. The assay is described as follows: Rab7 GTP binding inhibitors, potency, dose response, biochemical, wildtype, multiplex bead flow cytometry (AID 1336; call rule not given here). In general terms: A flow cytometer gives signals particle by particle.
The target of assay [5] is Ras-related C3 botulinum toxin substrate 1 (Homo sapiens) (UniProt P63000). The assay is described as follows: wildtype Rac1 GTP binding inhibitors, dose response, biochemical, multiplex bead flow cytometry (AID 1340;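 active means dose curve with midpoint inside tested range, moderate steepness, plateau gap beyond fit error, low compound glow and bead-link interference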). The note with it: GST-Rac1 beads, Bodipy-FL-GTP binding; at 100 µM (top of the series) unless noted.
Assay [6] addresses GTPase HRas (Homo sapiens) (UniProt P01112). The assay is described as follows: activated Ras mutant GTP binding inhibitors, dose response, biochemical, multiplex bead flow cytometry (AID 1341;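 active means dose-response curve with midpoint inside the tested range, moderate steepness, significant amplitude and little compound fluorescence or bead-attachment interference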;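 further: GST-tagged constitutively activated Ras mutant immobilized on beads and multiplexed with other GTPases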).

For part of these data: Entries with a potency or affinity are not part of this list. Calls of active or inactive are those of the source.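 How the source made its calls, unless noted: active means fitted half-maximal concentration within 10 nM to 100 µM, steepness 0.5 to 2, significant signal drop, low assay interference; inactive means the rest.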

Sequence of GTPase HRas (Homo sapiens) (P01112 whole entry, looked up): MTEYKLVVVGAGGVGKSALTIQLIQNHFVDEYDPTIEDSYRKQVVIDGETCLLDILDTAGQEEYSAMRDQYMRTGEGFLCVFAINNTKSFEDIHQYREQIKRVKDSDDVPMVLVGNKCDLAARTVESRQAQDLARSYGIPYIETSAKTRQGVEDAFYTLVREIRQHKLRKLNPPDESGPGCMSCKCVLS
Sequence of Cell division control protein 42 homolog (Homo sapiens) (P60953 whole entry, looked up): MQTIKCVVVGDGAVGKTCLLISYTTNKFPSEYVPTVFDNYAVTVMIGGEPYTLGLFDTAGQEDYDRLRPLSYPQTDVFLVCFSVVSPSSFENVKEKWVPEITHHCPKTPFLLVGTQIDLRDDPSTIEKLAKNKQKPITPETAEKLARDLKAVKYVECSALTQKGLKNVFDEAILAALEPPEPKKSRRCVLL

For the compound `Cc1cc2ccccn2c1C(=O)c1cccc([N+](=O)[O-])c1`, the compound was classed as inactive in assay [1], in assay [4] and in assay [6]. Moreover, the fluorescence, percent of control (lower = inhibition) in assay [2] is 34%. Further, the GTP binding, percent of control in assay [3] was 81.2%. In assay [5], this compound registered a GTP binding signal, raw median fluorescence (lower = inhibition) (MCF (arbitrary fluorescence units)) of 250.
In the case of `Cc1cc2[nH]c3c(c[n+](C)c4ccccc34)c2cc1C`, the call in assay [1], in assay [4] and in assay [6] was inactive. Moreover, in assay [2], the fluorescence, percent of control (lower = inhibition) was 35.5%. In assay [3], this compound yielded a GTP binding, percent of control of 78.4%. The GTP binding signal, raw median fluorescence (lower = inhibition) (MCF (arbitrary fluorescence units)) in assay [5] was 253.
`Cc1ccc2cc3cc(C(=O)N4CCN(Cc5ccccc5)CC4)sc3nc2c1`: the call in assay [1], in assay [4] and in assay [6] was inactive. Besides, the fluorescence, percent of control (lower = inhibition) in assay [2] was found to be 87.8%. This compound also yielded a GTP binding, percent of control in assay [3] of 156%. Besides, in assay [5], the GTP binding signal, raw median fluorescence (lower = inhibition) (MCF (arbitrary fluorescence units)) amounted to 188.
With `O=C(O)c1ccc(CSCc2ccccc2)o1`, the call in assay [1], in assay [4] and in assay [6] was inactive. Also, the fluorescence, percent of control (lower = inhibition) in assay [2] is 62.4%. This compound yielded a GTP binding, percent of control in assay [3] of 91.5%. This compound had a GTP binding signal, raw median fluorescence (lower = inhibition) (MCF (arbitrary fluorescence units)) in assay [5] of 41.9.
As to `COc1ccccc1C(=O)N=Nc1c(O)[nH]c2ccc([N+](=O)[O-])cc12`, the call in assay [1], in assay [4] and in assay [6] was inactive. The fluorescence, percent of control (lower = inhibition) in assay [2] worked out at 23.9%. Besides, in assay [3], the GTP binding, percent of control was found to be 51.1%. In addition, in assay [5], the GTP binding signal, raw median fluorescence (lower = inhibition) (MCF (arbitrary fluorescence units)) worked out at 115.
For the compound `O=S(=O)(Cc1ccc(Cl)cc1)c1ccccc1-c1nnc(-c2ccccc2)o1`, the result in assay [1], in assay [4] and in assay [6] was inactive. The fluorescence, percent of control (lower = inhibition) in assay [2] worked out at 104%. Besides, the GTP binding, percent of control in assay [3] was 196%. For the same compound, the GTP binding signal, raw median fluorescence (lower = inhibition) (MCF (arbitrary fluorescence units)) in assay [5] was found to be 207.
Turning to `Cc1cccc(CSc2ncccc2C(=O)O)c1`, the result in assay [1], in assay [4] and in assay [6] was inactive. For the same compound, the fluorescence, percent of control (lower = inhibition) in assay [2] is 69.2%. In assay [3], the GTP binding, percent of control worked out at 70.8%. For the same compound, the GTP binding signal, raw median fluorescence (lower = inhibition) (MCF (arbitrary fluorescence units)) in assay [5] is 314.
On to `COc1ccc2[nH]c3nc(SCC(=O)Nc4ccc5c(c4)OCO5)nnc3c2c1`, for which the call in assay [1], in assay [4] and in assay [6] was inactive. The fluorescence, percent of control (lower = inhibition) in assay [2] turned out to be 70.4%. The compound also registered a GTP binding, percent of control in assay [3] of 150%. Besides, the GTP binding signal, raw median fluorescence (lower = inhibition) (MCF (arbitrary fluorescence units)) in assay [5] is 164.
For the compound `Cc1cccc(CNc2ncccc2C(=O)O)c1`, the compound was classed as inactive in assay [1], in assay [4] and in assay [6]. For the same compound, the fluorescence, percent of control (lower = inhibition) in assay [2] was 61.9%. This compound displayed a GTP binding, percent of control in assay [3] of 224%. In assay [5], this compound returned a GTP binding signal, raw median fluorescence (lower = inhibition) (MCF (arbitrary fluorescence units)) of 57.
For `O=C(NC1CC2CCCC(C1)N2C(=O)Nc1ccc(Cl)c(C(F)(F)F)c1)C1CC1` (stereo not drawn), the outcome in assay [1], in assay [4] and in assay [6] was inactive. Also, the fluorescence, percent of control (lower = inhibition) in assay [2] was determined as 94.3%. Moreover, the GTP binding, percent of control in assay [3] came to 162%. This compound also returned a GTP binding signal, raw median fluorescence (lower = inhibition) (MCF (arbitrary fluorescence units)) in assay [5] of 185.
Take `Cc1cc(C(F)(F)F)c(C#N)c(SCC(=O)Nc2nc3ccccc3s2)n1`: the outcome in assay [1], in assay [4] and in assay [6] was inactive. For the same compound, the fluorescence, percent of control (lower = inhibition) in assay [2] was found to be 89.9%. The compound further showed a GTP binding, percent of control in assay [3] of 105%. This compound yielded a GTP binding signal, raw median fluorescence (lower = inhibition) (MCF (arbitrary fluorescence units)) in assay [5] of 188.
As to `COc1cc(/C=N/Nc2nn3cnnc3c3ccccc23)ccc1O`, the result in assay [1], in assay [4] and in assay [6] was inactive. Moreover, the fluorescence, percent of control (lower = inhibition) in assay [2] was found to be 50.3%. The compound further came in with a GTP binding, percent of control in assay [3] of 122%. This compound also gave a GTP binding signal, raw median fluorescence (lower = inhibition) (MCF (arbitrary fluorescence units)) in assay [5] of 90.4.
With `C/C(=N\NC(=O)c1ccc(Cl)c(S(=O)(=O)Nc2ccccc2Cl)c1)c1ccncc1`, the compound was called inactive in assay [1], in assay [4] and in assay [6]. Besides, in assay [2], the fluorescence, percent of control (lower = inhibition) worked out at 38.1%. The GTP binding, percent of control in assay [3] is 54%. Besides, in assay [5], the GTP binding signal, raw median fluorescence (lower = inhibition) (MCF (arbitrary fluorescence units)) is 92.
